JMJD2A Tudor inh = JMJD2A Tudor domain (human) inhibition; AlphaScreen JMJD2A-Tudor / H3K4me3 peptide binding; Potency, µM (highest dose often 114 µM), for inactives: at the top dose activity change, negative = inhibition, usual class: inhibitors; AID 504339; O75164; 4.4% of 390,000 active; also: potency is read from the fitted curve at half-maximal effect; % is scaled to controls: 0 for no effect and ±100 for the full control effect; nearly all actives have a fitted effect of over 50% in size
CtBP-E1A blk = blocks the CtBP interaction with E1A; AlphaScreen GST-E1A/His-CtBP binding, 1536-well; stronger effect = lower value; activity change, % (no concentration beside the values); 0.49% of 340,000 active; in the data active = activity change below about -65%; inconclusive = mostly about -30% to -63%; also: % is scaled to controls: 0 for no effect and ±100 for the full control effect
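Protein mix (5X: 125 nM each GST-E1A, His-CtBP) was incubated with pinned compound 2 h at 37 deg C in dark, in 50 mM Tris pH 8.0 buffer with 300 mM NaCl. Glutathione donor and nickel acceptor beads followed; AlphaScreen signal read after 1 h.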
G9a block = G9a (human) methyltransferase inhibition; Potency, µM (top dose mostly 102 µM), for the others: at the highest dose activity, negative = inhibition, most hits filed as inhibitors; 8.8% of 350,000 active; Q96KQ7; G9a H3K9 monomethylation, AlphaScreen, 2 h; also: potency is read from the fitted curve at half-maximal effect; % is scaled to controls: 0 for no effect and ±100 for the full control effect; nearly all actives have a fitted effect of over 75% in size
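Chemiluminescent proximity detection of H3K9 monomethylation, read after 10 min bead incubation in the dark. Reaction: 20 nM G9a, 500 nM biotin-H3K9 peptide, 20 uM SAM cofactor, 2 h, room temperature, following 15 min enzyme-compound preincubation.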
HP1b binding inh = inhibitors of HP1-beta chromodomain binding to methylated histone tails; P83916; AlphaScreen HP1-beta / biotin-H3K9me3 peptide binding; Potency, µM (highest dose often 114 µM), for the others: at the highest dose activity change, negative = inhibition, hits mostly inhibitors; 0.56% of 390,000 active; also: potency is read from the fitted curve at half-maximal effect; nearly all actives have a fitted effect of over 70% in size
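Compound inhibition of the preformed complex between 50 nM HP1-beta and 50 nM biotinylated H3K9me3 peptide was read by AlphaScreen. Buffer was PBS pH 7.4 with 0.01% Tween-20. Incubations ran 30 min at room temperature, with 10 ug/mL donor/acceptor beads.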
BAZ2B block = BAZ2B (human) inhibition | Q9UIF8 | AlphaScreen BAZ2B-H3K14Ac peptide displacement | Potency, µM (top dose mostly 114 µM), for inactives: at the top dose activity change, negative = inhibition, actives largely listed as inhibitors | 4.4% of 360,000 active; also: potency is read from the fitted curve at half-maximal effect; % is scaled to controls: 0 for no effect and ±100 for the full control effect; nearly all actives have a fitted effect of over 60% in size
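AlphaScreen displacement: compounds (up to 110uM) incubated 30 min at room temperature with a preformed 50 nM BAZ2B/50 nM biotinylated H3K14Ac peptide complex in PBS pH 7.4 with Tween-20. Donor and acceptor beads at 10 ug/mL final added, 20 min light-protected before reading.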
Six1-Eya2 blk = inhibitors of human Six1/Eya2 interaction; AlphaScreen GST-Six1/His-Eya2 binding, biochemical; stronger effect = lower value; activity change, % (concentration not given with the values); 0.56% of 360,000 active; AID 651725; in the data active = activity change below about -65%; inconclusive = mostly about -30% to -63%; also: % is scaled to controls: 0 for no effect and ±100 for the full control effect
Target sequence (O00167 whole entry, looked up): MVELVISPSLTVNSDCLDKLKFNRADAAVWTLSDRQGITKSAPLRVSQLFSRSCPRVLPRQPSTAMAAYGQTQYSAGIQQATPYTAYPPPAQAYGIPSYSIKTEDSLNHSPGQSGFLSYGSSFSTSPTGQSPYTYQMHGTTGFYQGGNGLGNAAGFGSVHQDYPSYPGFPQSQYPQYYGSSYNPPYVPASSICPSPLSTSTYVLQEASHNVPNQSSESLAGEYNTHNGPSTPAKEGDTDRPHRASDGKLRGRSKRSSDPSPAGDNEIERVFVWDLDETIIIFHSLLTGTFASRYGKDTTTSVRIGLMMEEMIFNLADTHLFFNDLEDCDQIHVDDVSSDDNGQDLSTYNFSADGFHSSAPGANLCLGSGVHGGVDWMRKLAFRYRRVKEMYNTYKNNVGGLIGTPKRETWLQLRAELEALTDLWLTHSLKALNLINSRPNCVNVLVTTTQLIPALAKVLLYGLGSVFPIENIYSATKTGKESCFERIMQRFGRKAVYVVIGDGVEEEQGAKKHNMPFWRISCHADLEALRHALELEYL
Target sequence (Q15475 whole entry, looked up): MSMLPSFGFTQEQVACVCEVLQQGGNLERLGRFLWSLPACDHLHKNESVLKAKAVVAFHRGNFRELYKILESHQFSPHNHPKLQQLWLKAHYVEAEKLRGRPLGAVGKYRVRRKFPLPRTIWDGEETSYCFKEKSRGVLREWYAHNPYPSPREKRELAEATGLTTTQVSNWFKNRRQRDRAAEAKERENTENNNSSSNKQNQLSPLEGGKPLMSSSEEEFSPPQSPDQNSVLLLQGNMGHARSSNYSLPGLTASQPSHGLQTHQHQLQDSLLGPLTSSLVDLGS
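GST-Six1 + His-Eya2 (5X stock: 250/500 nM); Tris pH 8.0, 300 mM NaCl, 0.05% BSA, 0.02% Tween 20; GSH donor/Ni acceptor beads; 1 h 37 °C dark; AlphaScreen readout.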
Active calls of the source: *; ? = inconclusive; . = no result given; [ ] = remark or other dose. A selection: hits, their analogues and other compounds. The true share with any hit is near 10%. Unless noted, calls follow the shape of the dose curve; as a rule, active = well fitted inhibition curve with a large enough effect; inconclusive = small, poorly fitted or top-dose-only effect; inactive = no such curve, though single readings can be large or run the other way.

SMILES | JMJD2A Tudor inh | CtBP-E1A blk | G9a block | HP1b binding inh | BAZ2B block | Six1-Eya2 blk
CCOc1ccccc1N1CCN(Cc2c(C)n(C)n(-c3ccccc3)c2=O)CC1 | -5% | 11 | -5% | 29% | -2% | 13
c1ccc(-c2ccccc2OCCCCN2CCCCCC2)cc1 | 22µM* | . | 7.9µM* | -39% | 50µM* | 0
O=[N+]([O-])c1ccc(CN2CCC(Cc3ccccc3)CC2)cc1 | 28µM* | . | ? | ? | 50µM* | -6
Cc1ccc(C)c(OCCCCN2CCCCC2)c1 | 32µM* | 5 | 25µM* | -10% | -20% | 9
CC1=CCc2c(cc3oc(C)cc(=O)c3c2O)OC1 | . | . | -39%[2.33 µM] | . | . | .
Cc1ccc(N2CCn3c2nc2c3c(=O)n(CCc3ccccc3)c(=O)n2C)cc1C | -28% | . | -7%[59 µM] | 16% | -22% | .
COc1ccccc1C(=O)NCc1ccco1 | -16% | 0 | . | 23% | -11% | 0
CC(C)CCNC(=O)N1CCN(S(=O)(=O)c2ccc3c(ccn3C)c2)CC1 | -1% | . | 7%[59 µM] | 26%[57 µM] | -1% | .
COc1ccc(-c2cn3c(C)c(C(=O)Nc4ccncc4)sc3n2)cc1 | -17% | -11 | 13µM* | 45% | -33% | -2
c1ccc(-c2nn3c(Cn4cnc5ccccc54)nnc3s2)cc1 | -32% | -3 | 1.3µM* | ? | -28% | 1
Cc1ccc(NC(=O)CN2C(=O)S/C(=C\c3cccn3-c3cccc(C(=O)O)c3)C2=O)c(C)c1 | 22µM* | 0 | ? | 50µM* | 40µM* | -8
Cc1cccc(N2CCN(C(=O)C3CCCN(C(=O)c4cc5sccc5n4C)C3)CC2)c1C (centres undefined) | ? | . | ? | -3% | ? | .
CCn1c2ccccc2c2cc(/C=N/n3cn[nH]c3=S)ccc21 | 18µM* | -10 | 0%[0.501 µM] | -33% | ? | -7
O=C(NCc1n[nH]c(=S)n1-c1cccc(Cl)c1)c1cccs1 | 20µM* | 3 | 20µM* | ? | -4% | 0
Cc1ccc(CN2CCN(/N=C/c3cc(Br)cc(Br)c3O)CC2)cc1 | ? | ? | -12%[59 µM] | ? | -33% | -27
COc1ccc(NC(=O)N2CCCC(c3ccccc3)C2)cc1 (centres undefined) | -16% | 6 | 45% | 9% | 0% | 1
COc1ccc(/C=C(\CC(=O)O)c2nc3ccccc3s2)cc1O | -23% | 3 | 11% | 21% | -12% | 7
CCOC(=O)C1=C(O)/C(=C\c2ccc(CNC(=O)C(=O)Nc3ccc(C)c(C)c3)o2)N=C1C | . | . | 45µM* | . | -39% | .
COc1cccc(CNc2ccc3c(c2)CCC3)c1 | ? | -9 | 14µM* | -14% | ? | -5
COc1ccc(CCNC(=O)CCc2c(C)c3cc4c(C)coc4c(C)c3oc2=O)cc1OC | -19% | . | 0%[59 µM] | 34% | 3% | .
Cc1cc2nc3c(=O)[nH]c(=S)[nH]c3nc2cc1NC(=O)C(F)(F)F | -10% | ? | 28µM* | 11% | -38% | ?
C=CCNc1cccc(Br)c1 | 6% | 5 | . | 54% | . | 6
Cc1cc(C)nc(SCCC(=O)N(C)C)n1 | ? | -7 | 8.9µM* | 39% | -1% | 2
CC(=O)OC[C@H]1O[C@@H](O/N=C(\C)CCN2CCCCc3nc(C)c(C)cc32)[C@H](OC(C)=O)[C@@H](OC(C)=O)[C@@H]1OC(C)=O | . | . | ? | . | -21% | .
CCOC(=O)C1Nc2ccc(Br)cc2C2C=CCC12 (centres undefined) | 40µM* | -6 | 3.5µM* | ? | 45µM* | -17
Cc1ccc(NC(=O)c2ccc3c(c2)CCN3S(C)(=O)=O)c(C)c1 | ? | 3 | . | -8% | 0% | 6
COc1cccc(/C=C2\SC(=S)N(CCCC(=O)Nc3cccc(C(=O)O)c3)C2=O)c1 | . | -12 | . | . | . | -12
Nc1nc(C(=O)N2CCOCC2)nn1S(=O)(=O)c1ccc(Cl)cc1 | 14µM* | -1 | ? | 18% | -7% | 3
COc1ccc(N2C(=O)CC(SCC(=O)O)C2=O)cc1 (centres undefined) | -9% | 4 | -20%[59 µM] | 34% | -2% | 1

From PubChem BioAssay
